From PubChem BioAssay (NCI) come the findings set out here.

Molecules are shown by their SMILES. The panel holds about 83,000 compounds, 20% with a hit somewhere; the sample as a whole holds those more often.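 Testing used 96-well plates and a 48-hour single-concentration exposure. Example: -40 means 40% of the starting cells died.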 Calls of active or inactive are those of the source. Rule for the calls: active = growth percent below 10; inactive = the rest.

In one test the test system is SR leukemia. In words: NCI-60 one-dose screen, 48 h (100 = growth as untreated, 0 = no growth, -100 = all killed). Conditions: 10 µM unless noted.
For the molecule `C/C(Cc1ccc(Cl)cc1)=C(\c1ccc(OCCCN(C)C)cc1)c1ccc(OC(=O)Cc2ccccc2)cc1`, the growth is 77.3% (inactive).
Take `COc1ccc(C(=O)/C=C/c2ccc(N3CCCCC3)cc2)cc1OC`: the growth is 73.3% (inactive).
In the case of `O=C1Nc2c(C(=O)O)cccc2/C1=N/c1n[nH]c(=S)s1`, the growth was 84.6% (inactive).
As to `COC(=O)N1CC(Oc2ccccn2)C2CC1c1ccccc1O2` (configuration not stated), the growth is 94.8% (inactive).
`CN(CCCNC(=O)Cc1ccc2ccc3cccc4ccc1c2c34)CCCNc1cc(-c2ccc3ccccc3c2)nc2ccccc12`: the growth was -70.8% (active).
Consider `CCOC(=O)C(=Cc1ccc(-c2ccccc2)cc1)C(=O)OCC`, for which the growth is 4.01% (active).
On the same count and under the same terms, next, `COc1ccc(C(O)c2cc3c(N)c(C(=O)Nc4cccc(Cl)c4C)sc3nc2C)cc1` (configuration not stated): 0.176% (active); `Oc1ccc(/C=C/c2ccc(O)cc2)cc1`: 47.7% (inactive).

In the next test the test system is RPMI-8226 leukemia. The test is described as above. Conditions: 10 µM unless noted.
As for `CCN(CC)CCN1C(=O)c2cccc3c(/C=C/CN4C(=O)c5cccc6cccc(c56)C4=O)ccc(c23)C1=O`, the growth was 26.5% (inactive).
Turning to `CCN1CCN(C(=O)[C@]23CC[C@@H](C)[C@H](C)[C@@H]2C2=CC[C@@H]4[C@@]5(C)C/C(=C/c6cccnc6)C(=O)C(C)(C)[C@@H]5CC[C@@]4(C)[C@]2(C)CC3)CC1`, the growth was -15.2% (active).
Same read-out and setting: as for `COc1ccc(C2CC(c3cc(OC)c(OC)c(OC)c3)=NO2)cc1OCCCCOc1cc2c(cc1OC)C(=O)N1CCC[C@H]1C=N2` (some centres not stated), the figure is 17.1% (inactive); as for `Cn1c(=O)c2[nH]c(SCC(=O)Nc3ccc(C(=O)/C=C/c4ccccc4Cl)cc3)nc2n(C)c1=O`, 82.2% (inactive).
On the same count and under the same terms, as for `CC1(C)N=C(N)N=C(N)N1c1cccc(CCc2ccccc2)c1`, the figure is 26.5% (inactive); as for `O=C1c2ccccc2C(=O)c2c1c(C(=O)NCc1ccccc1)c1ccccn21`, 95.8% (inactive); as for `CC1C(/C=N/NC(N)=S)C(C#N)(C#N)C1(C#N)C#N` (configuration not stated), 96.6% (inactive).
Same read-out and setting: next, `NS(=O)(=O)c1ccc(-c2cc(-c3nnc(SCC(=O)Nc4ccc(C(=O)/C=C/c5ccc(Cl)cc5)cc4)n3-c3ccccc3)c3ccccc3n2)cc1`: 10.7% (inactive); `CC1(C)CC[C@]2(C(=O)N[C@H](CO)Cc3ccccc3)CC[C@]3(C)C(=CC[C@@H]4[C@@]5(C)CCCNC(C)(C)[C@@H]5CC[C@]43C)[C@@H]2C1`: 36% (inactive).
On to `CCCCNc1cc(-c2cn[nH]c2-c2cc(C)cc(OC)c2)nc(-c2cccnc2)n1`, for which the growth was 83.1% (inactive).
For `C/C(=N\O)[C@@H]1CC[C@]2(CO)CC[C@]3(C)[C@H](CC[C@@H]4[C@@]5(C)CCCNC(C)(C)[C@@H]5CC[C@]43C)[C@@H]12`, the growth is 53.4% (inactive).
With `CN(C)CCCC1(c2ccc(F)cc2)OCc2cc(-c3cc4ccccc4s3)ccc21` (configuration not stated), the growth is -3.17% (active).
Regarding `C=C(C)[C@@H]1CCC[C@]2(C(=O)O)CC[C@]3(C)[C@@H](CC[C@@H]4[C@@]5(C)C/C(=C/c6ccncc6)C(=O)C(C)(C)[C@@H]5CC[C@]43C)[C@@H]12`, the growth was -9.5% (active).
Take `C=Cc1cnc(Nc2ccc(OC)cc2)nc1NCCCNC(=O)C1CCC1`: the growth is 43.8% (inactive).
Take `Cc1ccc(CNc2ccc3nc(CCC(C)C)[nH]c3c2)cc1`: the growth is 87.4% (inactive).
Same read-out and setting: as for `O=c1ccc(=O)n(-c2nc(-c3ccc([N+](=O)[O-])cc3)cs2)[nH]1`, the figure is 95.3% (inactive); as for `CC(=O)OC(c1ccccc1)C1CCOC1=O` (configuration not stated), 111% (inactive).
Turning to `Cc1ccc(-c2csc(N(C(=O)N3CCN(c4cc5c(cc4F)c(=O)c(C(=O)O)cn5C4CC4)CC3)c3ccccc3)n2)cc1`, the growth is 17.6% (inactive).
For the molecule `CCN1CCN(CC(=O)Nc2nc3ccc(NCc4ccc(F)cc4)cc3s2)CC1`, the growth is 77.3% (inactive).
Consider `CCOC(=O)c1c(C)nc2c(c1N)CC(=O)N2Cc1ccc(OC)cc1`, for which the growth is 67.1% (inactive).
`CCNC(=O)Oc1ccc(/C(=C(/C)Cc2ccc(OC)cc2)c2ccc(OCCN3CCCCC3)cc2)cc1`: the growth is 22.5% (inactive).
As to `C=C(C)[C@@H]1CCC[C@]2(C(=O)N3CCN(C)CC3)CC[C@]3(C)[C@@H](CC[C@@H]4[C@@]5(C)CC/C(=N\NC(=O)c6ccncc6)C(C)(C)[C@@H]5CC[C@]43C)[C@@H]12`, the growth was 78.2% (inactive).
On to `CCCCCCCCCCCCCOC(=O)c1c(C)[nH]c(/C=C2\N=C(c3ccc[nH]3)C=C2OC)c1C`, for which the growth was 11.2% (inactive).
With `COc1cccc(/C=C/C(=O)c2cccc(Nc3nc(Nc4ccccc4)nc(Nc4ccccc4)n3)c2)c1`, the growth was -55.2% (active).
Take `O=C(C1CCCCC1)[C@@H]1[C@]2(C(=O)NC3CCCCC32)[C@@H]2CCCN2[C@@]12C(=O)NC1CCC(Cl)CC12` (some centres not stated): the growth is -33.6% [100 µM] (active).
With `N#C/C(=C\c1ccc(-c2cccc(C(F)(F)F)c2)o1)c1ccccc1`, the growth is 90.9% (inactive).
Regarding `COc1cc(C(=O)n2nc(N3CCOCC3)c3cc(-n4cccc4)ccc32)cc(OC)c1OC`, the growth is 42.6% (inactive).
Take `COC(=O)c1c2c(c(C)[n+]([O-])c1C)C(=O)C(NCc1ccc(OC)cc1)=CC2=O`: the growth was 23.6% (inactive).
The same measure, in the same setting: as for `CC1=C(CCC(C)NCc2ccc(OCCCN3CCCCC3)cc2)C(C)(C)CCC1` (configuration not stated), the figure is -39.6% (active); as for `CN1CCN(CCCOc2cccc3nc(Nc4ccc(F)c(F)c4)ccc23)CC1`, -14.5% (active).
For the molecule `CC1(C)CC[C@]23CC[C@]4(C)[C@H](CC[C@@H]5[C@@]6(C)C/C(=C/c7ccncc7)C(=O)C(C)(C)[C@@H]6CC[C@]54C)[C@H]2[C@H]1OC3`, the growth was 50% (inactive).
For `C/C(Cc1ccc(Cl)cc1)=C(\c1ccc(OCCCN(C)C)cc1)c1ccc(OC(=O)Cc2ccccc2)cc1`, the growth was 105% (inactive).
As to `COc1ccc(C(=O)/C=C/c2ccc(N3CCCCC3)cc2)cc1OC`, the growth is 72.9% (inactive).
In the case of `O=C1Nc2c(C(=O)O)cccc2/C1=N/c1n[nH]c(=S)s1`, the growth is 87.7% (inactive).
Still for that read-out and setting: as for `COC(=O)N1CC(Oc2ccccn2)C2CC1c1ccccc1O2` (configuration not stated), the figure is 85.6% (inactive).
The same measure, in the same setting: next, `CN(CCCNC(=O)Cc1ccc2ccc3cccc4ccc1c2c34)CCCNc1cc(-c2ccc3ccccc3c2)nc2ccccc12`: -47% (active); `CCOC(=O)C(=Cc1ccc(-c2ccccc2)cc1)C(=O)OCC`: -3.52% (active).
On to `COc1ccc(C(O)c2cc3c(N)c(C(=O)Nc4cccc(Cl)c4C)sc3nc2C)cc1` (configuration not stated), for which the growth was -2.02% (active).
With `Oc1ccc(/C=C/c2ccc(O)cc2)cc1`, the growth was 12.8% (inactive).
